Screening results (PubChem BioAssay)
An excerpt weighted towards active compounds, which were near 1.7% of everything screened.
PAD4 FP inh = inhibitors of human PAD4; Q9UM07; recombinant PAD4, RCA probe fluorescence polarization; inhibition, % at 6.36 µM; 0.41% of 330,000 active; AID 485272;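 active = percent inhibition above a cutoff equal to the mean of all tested compounds plus 3 SD, cut at about 15% in these data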;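 also: 0% = PAD4 with RCA probe and DMSO and 100% = probe without PAD4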
PME-1 inh = blocks human protein phosphatase methylesterase 1; 0.53% of 320,000 active; recombinant PME-1, FP-Rh probe fluorescence polarization; inhibition, % at 5.9 µM;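 active = inhibition above the campaign mean of all compounds plus 3 SD, cut at about 26% in these data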;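 also: competitive labeling of PME-1 active site by serine hydrolase directed probe; 0% = PME-1 with DMSO and 100% = wells lacking PME-1 enzyme; inhibitors block probe labeling so polarization falls and inhibition rises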
LYPLA2 inh = blocks human lysophospholipase 2, a PME1 counter-screen | inhibition, % at 5.9 µM | O95372 | 0.38% of 320,000 active | recombinant LYPLA2, FP-Rh probe fluorescence polarization;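 active = inhibition above the screen-wide mean plus 3 SD, limit set per campaign, cut at about 26% in these data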;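 also: 0% = LYPLA2 with DMSO and 100% = wells lacking LYPLA2 enzyme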
LYPLA1 counter = counter-screen for PME1 inhibitors: inhibitors of human LYPLA1; O75608; recombinant LYPLA1, FP-Rh probe fluorescence polarization; inhibition, % at 5.9 µM; 0.16% of 320,000 active;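 active = inhibition above the mean of all tested compounds plus 3 SD, set per campaign, cut at about 14% in these data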;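 also: inhibitors block serine hydrolase probe labeling of LYPLA1 so polarization falls; 0% = enzyme with DMSO and 100% = wells lacking LYPLA1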
Target sequence (O75608 whole entry, looked up): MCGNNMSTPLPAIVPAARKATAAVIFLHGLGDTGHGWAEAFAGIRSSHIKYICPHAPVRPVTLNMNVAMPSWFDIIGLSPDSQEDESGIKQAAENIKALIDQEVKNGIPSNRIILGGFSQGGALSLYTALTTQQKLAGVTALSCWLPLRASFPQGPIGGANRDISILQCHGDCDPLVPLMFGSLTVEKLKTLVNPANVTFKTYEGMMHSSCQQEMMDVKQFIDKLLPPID
Fam108B inh = blocks mouse Fam108B hydrolase in RBBP9 counter-screen | recombinant Fam108B, FP-Rh probe fluorescence polarization | inhibition, % at 9.51 µM | 0.33% of 300,000 active;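 active = inhibition above the screen mean inhibition plus 3 SD, computed separately per campaign, cut at about 18% in these data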;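 also: inhibitors lower polarization as less probe binds the enzyme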
GSTO1 inh = GSTO1 inhibition, counter-screen for RBBP9 inhibitors; P78417; recombinant GSTO1, activity-based probe fluorescence polarization; inhibition, % at 5.96 µM; 1.1% of 300,000 active;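 active = inhibition above the campaign mean inhibition plus 3 SD, cut at about 35% in these data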;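 also: 0% = GSTO1-1 with DMSO and 100% = wells lacking GSTO1-1 enzyme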
Target sequence (P78417 whole entry, looked up): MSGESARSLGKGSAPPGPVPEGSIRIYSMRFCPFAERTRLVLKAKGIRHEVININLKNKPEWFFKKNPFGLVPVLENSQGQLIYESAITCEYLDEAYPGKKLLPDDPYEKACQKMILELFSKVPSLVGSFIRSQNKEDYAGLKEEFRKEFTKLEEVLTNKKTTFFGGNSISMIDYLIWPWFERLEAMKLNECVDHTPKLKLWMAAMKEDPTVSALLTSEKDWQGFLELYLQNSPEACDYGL
Fam108b inh conf = Fam108b (mouse) hydrolase inhibition, confirmation assay; shares compounds with Fam108B inh; recombinant Fam108b, FP-Rh probe fluorescence polarization; inhibition, % at 9.51 µM; 44% of 930 active; AID 1978;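 active = inhibition above a limit from the primary screen, the mean over all compounds plus 3 SD, cut at about 19% in these data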;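 also: 0% = median of active Fam108b wells and 100% = catalytically dead S170A mutant; inhibitors free the probe so polarization falls as inhibition rises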
Fam108b ABPP HTS = mouse ABHD17B inhibition; AID 588649; inhibition, % at 20 µM; recombinant Fam108b, gel-based ABPP, fluorophosphonate probe; 44% of 260 active; shares compounds with Fam108B inh; in the data active = inhibition above about 40%
Active calls of the source: *.

Screening CCCCCCc1c(O)c2ccccc2[nH]c1=O returned PAD4 FP inh 1.8, PME-1 inh -0.2, LYPLA2 inh 4.0, LYPLA1 counter 0.8, Fam108B inh 3.0 and GSTO1 inh -1.9.
Screening CCc1cc(C(Cc2ccc3ccccc3n2)=NO)c(O)cc1O returned Fam108b ABPP HTS 40.0*.
For CC1=Nc2nc(N3CCCCC3)c(C#N)c3c4c(nc(c23)N1)N(c1ccc(C(C)C)cc1)C(=O)C4 the results were PAD4 FP inh 10.7, PME-1 inh 14.2, LYPLA2 inh -1.1, LYPLA1 counter -8.2, Fam108B inh 26.8*, GSTO1 inh 28.4 and Fam108b inh conf 13.6.
For Cc1cc(C)c2c(c1)NC(C(=O)O)C1CC=CC21 (centres undefined) the results were PAD4 FP inh -1.7, PME-1 inh 5.2, LYPLA2 inh 5.8, LYPLA1 counter -0.9, Fam108B inh 21.3*, GSTO1 inh 18.5 and Fam108b inh conf 14.1.
Nc1ccc2nc(-c3cccc(-c4nc5ccc(N)cc5[nH]4)c3)[nH]c2c1 was read as PAD4 FP inh -21.7, PME-1 inh 51.2*, LYPLA2 inh -10.1, LYPLA1 counter -3.8, Fam108B inh 25.4*, GSTO1 inh -7.3, Fam108b inh conf 146.3* and Fam108b ABPP HTS 90.0*.
Screening C/C(=N\NC(=O)c1ccc(-c2ccccc2)cc1)C1C(=O)c2ccccc2C1=O returned PAD4 FP inh -2.2, PME-1 inh 17.2, LYPLA2 inh 4.9, LYPLA1 counter 10.2, Fam108B inh 26.6*, GSTO1 inh 29.0 and Fam108b inh conf 24.6*.
Screening CC1CCCCN1S(=O)(=O)c1ccc(C(=O)Nc2ccccc2-c2nc3ccccc3[nH]2)cc1 (centres undefined) returned PAD4 FP inh -3.3, PME-1 inh 27.7*, LYPLA2 inh 7.9, LYPLA1 counter -6.5, Fam108B inh 32.0*, GSTO1 inh -12.2 and Fam108b inh conf 71.8*.
CCOC(=O)c1c(CN(C)C)n(C)c2ccc(OC(C)=O)cc12 was read as PAD4 FP inh -0.2, PME-1 inh -6.0, LYPLA2 inh 1.1, LYPLA1 counter -4.0, Fam108B inh 0.0 and GSTO1 inh -7.0.
For Cc1ccc(Sc2ccc([N+](=O)[O-])cc2[N+](=O)[O-])nc1 the results were PAD4 FP inh 1.2, PME-1 inh 0.3, LYPLA2 inh 0.2, LYPLA1 counter -2.3, Fam108B inh 0.2 and GSTO1 inh 12.9.
For CC(Cc1nnc(N)s1)c1ccccc1 (centres undefined) the results were PAD4 FP inh 1.4, PME-1 inh 0.9, LYPLA2 inh 0.1, LYPLA1 counter 0.6, Fam108B inh -1.3 and GSTO1 inh 3.9.
CCCC(=O)Nc1sc2c(c1C#N)CCCCC2 was read as PAD4 FP inh 2.0, PME-1 inh 3.9, LYPLA2 inh -4.2, LYPLA1 counter 3.3, Fam108B inh 69.7*, GSTO1 inh 4.6 and Fam108b inh conf -6.1.
Screening O=C(Nc1ccc(-c2csc(Nc3ccccc3)n2)cc1)c1cc([N+](=O)[O-])cc(C(F)(F)F)c1 returned PAD4 FP inh 2.2, PME-1 inh 1.0, LYPLA2 inh -8.4, LYPLA1 counter -11.2, Fam108B inh 64.5*, GSTO1 inh -11.1, Fam108b inh conf 87.0* and Fam108b ABPP HTS 100.0*.
Cn1c2ccccc2c2cc(C=NNC(=O)c3cc(O)ccc3O)ccc21 was read as Fam108b ABPP HTS 85.0*.
Screening O=C(N/N=C/c1cc([N+](=O)[O-])ccc1O)c1c[nH]c2ccccc12 returned PAD4 FP inh 4.0, PME-1 inh 12.6, LYPLA2 inh -9.5, LYPLA1 counter -4.8, Fam108B inh 9.7 and GSTO1 inh -6.6.
Screening CCc1cc(C(=O)O)c(NC(=O)/C=C/c2ccc(OC)c(OC)c2)s1 returned PAD4 FP inh -3.7, PME-1 inh 9.5, LYPLA2 inh 6.1, LYPLA1 counter -3.0, Fam108B inh 32.4*, GSTO1 inh -35.0 and Fam108b inh conf 3.6.
Screening CCCC(=O)Nc1c2c(nn1-c1ccc([N+](=O)[O-])cc1)CS(=O)(=O)C2 returned PAD4 FP inh -1.0, PME-1 inh 2.9, LYPLA2 inh 3.3, LYPLA1 counter 0.4, Fam108B inh -4.6 and GSTO1 inh -2.8.
Cc1ccc(C(=O)NC(=S)NNC(=O)COc2ccc([N+](=O)[O-])cc2)cc1 was read as PAD4 FP inh 0.4, PME-1 inh -5.0, LYPLA2 inh 7.2, LYPLA1 counter 1.9, Fam108B inh 4.6 and GSTO1 inh -8.0.
For CCOc1cc(/C=C2\C(=O)N(c3ccc(C(N)=O)cc3)N=C2C)ccc1OC(=O)c1cccs1 the results were PAD4 FP inh 26.9*, PME-1 inh 8.7, LYPLA2 inh 15.2, LYPLA1 counter 0.6, Fam108B inh 19.8*, GSTO1 inh 72.6* and Fam108b inh conf 8.5.
`Cn1ncc2c(Nc3ccc(Br)cc3)nc(Nc3ccc(Br)cc3)nc21` gave PAD4 FP inh -0.1, PME-1 inh 10.6, LYPLA2 inh -56.9, LYPLA1 counter -39.5, Fam108B inh 18.9*, GSTO1 inh -34.4 and Fam108b inh conf -21.1.
CCCCc1nnc(NC(=O)c2oc3ccccc3c2C)s1 was read as PAD4 FP inh 2.8, PME-1 inh -6.0, LYPLA2 inh 0.7, LYPLA1 counter 3.3, Fam108B inh 3.8 and GSTO1 inh -18.4.
For CC(=O)c1cccc(NC(=O)C2CCN(C(=O)c3ccc([N+](=O)[O-])cc3)CC2)c1 the results were PAD4 FP inh 2.6, PME-1 inh -3.0, LYPLA2 inh 17.9, LYPLA1 counter 0.2, Fam108B inh 5.2 and GSTO1 inh 3.3.
For CCC1CCCCN1CCCNC(=O)c1ccc(CS(=O)(=O)c2ccc(Br)cc2)o1 (centres undefined) the results were PAD4 FP inh 3.2, PME-1 inh -5.4, LYPLA2 inh 5.9, LYPLA1 counter -2.5, Fam108B inh -0.8 and GSTO1 inh -3.1.
For CC(=O)NC1=NN(C(C)=O)C(C)(c2ccco2)S1 (centres undefined) the results were PAD4 FP inh -8.4, PME-1 inh 3.9, LYPLA2 inh -6.6, LYPLA1 counter -0.8, Fam108B inh 21.7*, GSTO1 inh -7.0 and Fam108b inh conf 3.4.
Screening CN(C(=O)c1cccc(Br)c1)C1CCS(=O)(=O)C1 (centres undefined) returned PAD4 FP inh 4.9, PME-1 inh 3.4, LYPLA2 inh 2.5, LYPLA1 counter 0.0, Fam108B inh 0.4 and GSTO1 inh 1.3.
Screening COc1cc(/C=N/NC(=O)CCn2c3ccccc3c3ccccc32)ccc1O returned PAD4 FP inh -3.9, PME-1 inh 13.1, LYPLA2 inh -2.7, LYPLA1 counter -6.1, Fam108B inh 24.3*, GSTO1 inh -1.3 and Fam108b inh conf 2.0.
